For 98 compounds, inhibition results are on record in PubChem BioAssay AID1445 (SRMLSC, 2008).

Each structure is given as a SMILES string. The campaign covered roughly 220,000 compounds. About 910 (0.41%) were called active. What follows is part of a selection rich in actives, with near analogues and random picks from the rest. Potency and affinity values are given separately. Values without a mark were called inactive.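 Rule for the calls: active = primary inhibition above the hit cutoff, then over 50% inhibition at one or more dose response concentrations (cut at about 23% in these data, passing the limit was not always enough); inconclusive = conflicting primary data, or primary hits not chosen for dose response; inactive = low primary inhibition, or under 50% at every dose.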

For this assay, the target named is Aminopeptidase N (Plasmodium falciparum (isolate 3D7)) (UniProt O96935). As to the kind of experiment: malaria alanyl aminopeptidase activity blockers – biochemical, fluorogenic H-Leu-NHMec substrate, 1536-well (AID 1445).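 Note: plate controls were DMSO full reaction for no effect and no enzyme background for full effect.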 Particulars: recombinant M1AAP, H-Leu-NHMec fluorogenic kinetic assay; at 30 µM, stronger effect = higher value unless noted.
Sequence of Aminopeptidase N (Plasmodium falciparum (isolate 3D7)) (O96935 whole entry, looked up): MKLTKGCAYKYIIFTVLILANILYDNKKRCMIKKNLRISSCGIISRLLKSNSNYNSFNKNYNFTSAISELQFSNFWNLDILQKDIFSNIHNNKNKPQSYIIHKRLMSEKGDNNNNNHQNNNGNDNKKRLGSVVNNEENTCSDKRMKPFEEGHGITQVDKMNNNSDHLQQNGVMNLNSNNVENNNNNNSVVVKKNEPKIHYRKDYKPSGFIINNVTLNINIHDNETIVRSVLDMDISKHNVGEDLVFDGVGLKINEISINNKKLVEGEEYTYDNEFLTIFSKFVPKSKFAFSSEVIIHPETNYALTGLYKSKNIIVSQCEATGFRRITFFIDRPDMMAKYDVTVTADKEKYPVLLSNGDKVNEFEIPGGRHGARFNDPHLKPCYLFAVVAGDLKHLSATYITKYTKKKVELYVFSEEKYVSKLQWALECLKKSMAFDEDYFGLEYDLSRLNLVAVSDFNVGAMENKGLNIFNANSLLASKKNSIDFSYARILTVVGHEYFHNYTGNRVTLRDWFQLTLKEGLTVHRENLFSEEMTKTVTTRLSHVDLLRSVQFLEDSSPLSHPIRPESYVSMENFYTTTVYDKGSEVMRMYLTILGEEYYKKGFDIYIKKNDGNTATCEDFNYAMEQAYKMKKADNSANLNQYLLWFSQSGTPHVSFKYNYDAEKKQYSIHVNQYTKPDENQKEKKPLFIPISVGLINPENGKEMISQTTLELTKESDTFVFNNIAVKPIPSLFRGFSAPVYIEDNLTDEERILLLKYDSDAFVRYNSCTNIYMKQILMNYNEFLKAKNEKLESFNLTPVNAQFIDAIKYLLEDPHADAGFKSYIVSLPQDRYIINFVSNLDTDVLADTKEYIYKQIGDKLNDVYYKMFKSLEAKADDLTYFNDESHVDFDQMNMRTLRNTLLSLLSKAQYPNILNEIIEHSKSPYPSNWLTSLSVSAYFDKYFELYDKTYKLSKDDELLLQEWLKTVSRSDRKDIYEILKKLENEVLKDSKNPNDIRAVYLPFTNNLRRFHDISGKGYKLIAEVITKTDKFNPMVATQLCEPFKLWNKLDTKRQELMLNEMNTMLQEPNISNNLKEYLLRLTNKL
`O=C(O)c1ccccc1N/N=C/c1cc(Br)cc(Br)c1O`: the inhibition (usually the change of the read-out against control, counted positive when it falls) is 17.7%. Regarding `Oc1ccc(-c2nc(=S)[nH][nH]2)cc1`, the inhibition is 44.3%. The same measure for `COC(=O)c1noc(C)c1-c1ccnn1C(=O)c1ccc(C)cc1`: 5.18%; for `N#CC1=C(N)C2=CCCC[C@H]2[C@H](c2ccccc2)C1(C#N)C#N`: 0.19%. As for `CCCn1nnc(NC(=S)NC(=O)C(C)(C)C)n1`, the figure is 7.37%. As for `Cc1ccccc1Cn1nnc2c1C(=O)c1ccccc1C2=O`, the figure is -4.07%; as for `Cc1nc2c(C)cccn2c1/C(O)=C1\C(=O)C(=O)N(CCN(C)C)C1c1ccccc1` (stereo not drawn), -2.63%; as for `Cn1c(SCc2ccccc2)nc2ccsc2c1=O`, 2.71%.

Regarding `Cc1cccc(-c2cc(N)n(-c3ccccc3)n2)c1`, the inhibition was 15.4%. As for `O=C(N1CCOCC1)N1CCC(NC(=O)C23CC4CC(CC(C4)C2)C3)CC1`, the figure is -1.68%. For `CC(C)CNC(=O)C(=O)NN=C1CCCCCC1`, the inhibition is 2.51%. Turning to `CCN(CC)CCOC(=O)c1cccc2c1-c1ccccc1C2O` (stereo not drawn), the inhibition was 1.02%. The same measure for `CCOP(=O)(OCC)/C(C#N)=C/c1cc(OC)ccc1OC`: 1.01%; for `O=C(CCC(=O)N(CC(=O)NC1CCCC1)Cc1ccc2c(c1)OCO2)Nc1nccs1`: 12.3%. In the case of `C[C@@H]1Cc2c(O)c(O)cc(O)c2C(=O)O1`, the inhibition was -2.7%. As for `C=C(Br)Cn1c(CCC)nc2ccccc21`, the figure is -1.16%.

Take `NC(=S)Nc1nc2ccccc2[nH]c1=O`: the inhibition was 23.5% (active).

Take `O=C(Nc1cc(S(=O)(=O)Nc2ccc(Cl)cc2)ccc1O)c1ccc(S(=O)(=O)N2CCCCCC2)cc1`: the inhibition was 0.01%. As for `CSc1nnc(-c2cc3c(s2)-c2ccccc2CC3)o1`, the figure is 18.2%; as for `O=C(CNC(=O)c1ccc(F)cc1)N/N=C/c1cc(Br)ccc1OCc1ccccc1`, 0.24%.

As for `O=C(O)CSc1nc(-c2cccs2)cc(C(F)(F)F)n1`, the inhibition was -2.67%. As for `O=C(NC(=S)Nc1ccccc1C(F)(F)F)c1ccccc1F`, the figure is -0.76%; as for `CCn1c(=O)c(C(=O)NNS(=O)(=O)c2ccc(C)cc2)c(O)c2ccccc21`, 5.97%; as for `COc1ccc(CNC(=O)CCCN2C(=O)c3ccccc3C2=O)cc1`, 1.01%. As for `CSc1ncc(Cl)c(C(=O)Nc2nnc(SC/C=C/c3ccccc3)s2)n1`, the figure is 30%. The same measure for `CC(=NCc1cccnc1)C1=C(O)c2ccccc2C1=O`: 4.58%. For the compound `O=C(NC1CCN(C(=S)NCc2ccco2)CC1)c1ccc(F)cc1`, the inhibition is 14.1%.

`COc1cccc(S(=O)(=O)Nc2ccc(C(=O)Nc3ccncc3)cc2)c1`: the inhibition is -3.5%. For the compound `COc1ccc(-c2cn3cccnc3n2)cc1NC(=O)c1ccc(Br)o1`, the inhibition is 11.3%. Regarding `CCOC(=O)N1CCN(C(=O)COc2cc(=O)n(CC)c3ccccc23)CC1`, the inhibition was 3.47%. As for `O=S(=O)(NCC(c1cccnc1)N1CCN(c2ccc(F)cc2)CC1)c1cccs1` (stereo not drawn), the figure is -1.2%; as for `CCN(CC)CCCNC(=O)C(C)n1c2ccccc2c2nc(=O)cc(C)n21` (stereo not drawn), 3.31%. The same measure for `CCCCCn1c(NC2CCCCC2)nc2c1c(=O)[nH]c(=O)n2C`: 9.39%; for `O=C(Nc1cccc(-c2nc3ccccc3o2)c1)c1cccnc1`: 8.84%; for `C/C(=N/NC(=O)CN1CCN(S(=O)(=O)c2ccc(Br)cc2)CC1)c1ccco1`: 3.47%. Turning to `NNC(=O)C1CC1c1ccccc1` (stereo not drawn), the inhibition is -1.25%. Take `Cc1cccc(-c2cc3nc4c(c(NCc5ccco5)n3n2)CCCC4)c1`: the inhibition is -3.49%.

In the case of `O=C(O)c1cccc(CN2C(=O)S/C(=C/c3cccc([N+](=O)[O-])c3)C2=O)c1`, the inhibition is 3.75%.

Consider `CC1=NN(c2nc(-c3ccc(C)cc3)cs2)C(=O)C1N=Nc1cccc(O)c1` (stereo not drawn), for which the inhibition was 6.79%. Take `CCOC(=O)COc1cc2oc(=O)cc(C)c2cc1[N+](=O)[O-]`: the inhibition was 1.36%. Turning to `O=C(O)CCCC(=O)NNc1ncnc2ccccc12`, the inhibition was 13.7%. In the case of `O=C(NC1CCCC1)C1CCC(=O)N1C1CCCC1` (stereo not drawn), the inhibition is 6.41%. The same measure for `Cn1c(SCC(=O)N2CCOCC2)nnc1-c1cccc(NC(=O)c2ccccc2F)c1`: 25.4% (active). The same measure for `Cc1ccccc1N=CC1=C(O)c2ccccc2C1=O`: 4.59%; for `Cc1cc(C)c(C#N)c(SCC(=O)c2cccs2)n1`: 2.39%; for `CN(C)CCCN1C(=O)c2oc3ccccc3c(=O)c2C1c1cccs1` (stereo not drawn): 10.7%. Consider `CC(C)c1ccc(N2C=Nc3ccc(C(C)C)cc3C2)cc1`, for which the inhibition was 0.82%.

Consider `CCN1CCN(C(=O)CSCc2nc(-c3ccc(OC)c(OC)c3)oc2C)CC1`, for which the inhibition was 1.5%. For `Cc1cc(C(=O)NCc2cccs2)nn1C`, the inhibition was 3.72%. On to `O=C(N/N=C\c1ccc(O)c([N+](=O)[O-])c1)C1COc2ccccc2O1` (stereo not drawn), for which the inhibition was 21.5%. The same measure for `O=C(Nc1ccc(-n2ccnc2P(=O)(O)c2ccccc2)cc1)c1ccccc1Cl`: 75.1% (active); for `CN(Cc1nc(-c2ccccn2)no1)S(=O)(=O)c1ccc(Cl)cc1`: 0.8%.

Take `N#Cc1c(N2C(=O)Nc3ccccc3N2O)sc2c1CCCCCC2`: the inhibition is 11.8%. As to `Cc1cc(SCC(=O)N/N=C/c2ccc(O)cc2O)c(C)cc1Br`, the inhibition is 24% (active). Take `CCN(CC)S(=O)(=O)c1cccc(-c2n[nH]c(=S)n2/N=C/c2ccc(OC)cc2)c1`: the inhibition was 13.1%.

As for `O=C(CCCCn1c(=O)[nH]c2ccsc2c1=O)NCC1CCCO1` (stereo not drawn), the inhibition was -2.47%. Regarding `Cc1cc(O)c(C=Nc2cccc(Cl)c2)c(=O)o1`, the inhibition was 13.6%. The same measure for `CC(/C=C1\SC(=S)N(NC(=O)c2ccncc2)C1=O)=C\c1ccccc1`: 13.9%. As for `C/C(=N\O)c1cc(Cl)cc(Cl)c1O`, the figure is 10.5%. As for `CN(C)S(=O)(=O)c1ccc(N2CCOCC2)nc1`, the figure is 8.35%. With `CC(C)(C)NC(=O)COc1ccccc1C#N`, the inhibition was -0.28%. For the compound `CCCNC(=O)NCCc1c(C)[nH]c2ccccc12`, the inhibition is 23.5% (active). As for `Cc1oc(C(=O)O)cc1COc1ccc2c3c(c(=O)oc2c1C)CCC3`, the figure is 7.51%; as for `CC1=C(C(=O)N2CCN(c3cc(C)ccc3C)CC2)C2(CCC(C)CC2)OC1=O` (stereo not drawn), 0.75%; as for `COC(=O)c1sccc1NC(=O)CSCCc1ccccn1`, 4.36%. In the case of `O=C(CSc1ncnc2scc(-c3ccccc3)c12)Nc1ccc(C(=O)O)cc1`, the inhibition is 7.21%. As for `CCOCCCNS(=O)(=O)c1ccc(OC)c(Cl)c1Cl`, the figure is -1.01%. As for `O=C(O)COc1ccccc1/C=N/NC(=O)CSc1nnc(SCc2ccccc2)s1`, the inhibition was 14.1%. As for `CCCn1c(N2CCN(C)CC2)nc2c1c(=O)[nH]c(=O)n2C`, the figure is -4.63%; as for `O=C(COC(=O)CCSc1ccc(Cl)cc1)NCCc1ccccc1`, -5.52%; as for `O=C(CCN1C(=O)/C(=C/c2ccc(F)cc2)SC1=S)NNC(=O)c1ccncc1`, -9.67%. The same measure for `S=C(NC1CC1)N1CCN(c2ccc(Cl)cc2)CC1`: -2.34%; for `COc1ccc(/C=N/NC(=O)c2sc(C)nc2C)cc1`: 9.79%. For `Cc1ccc2c(c1)NCCO2`, the inhibition was 9.62%. The same measure for `COc1ccc(F)cc1S(=O)(=O)Nc1ccc(C)cc1`: -1.13%; for `C=CCC(=O)N1CCCC(CCC(=O)NCc2ccccc2F)C1` (stereo not drawn): 9.17%. The same measure for `O=C(O)CC(c1ccc(Cl)cc1)n1cccc1` (stereo not drawn): 8.45%; for `CCn1c(SCC(=O)Nc2ccccc2C)nc2nc3c(cc2c1=O)COC(C)(C)C3`: 13.2%; for `Cc1cccc(-c2nc3ccccc3c(=O)n2NC(=O)c2cccnc2Cl)c1`: 8.24%. In the case of `COc1cc(O)c(C(CC(=O)N2CCN(c3ccccc3)CC2)c2ccc(N(C)C)cc2)c(OC)c1` (stereo not drawn), the inhibition is 0.72%. Take `COc1cc(/C=C2\SC(=O)N(c3ccc(Cl)cc3)C2=O)cc([N+](=O)[O-])c1O`: the inhibition is 8.85%.

For `CCOC(=O)C1=C(O)/C(=C/c2ccc(OCC(=O)O)c(OC)c2)SC1=Nc1ccc(OCC)cc1`, the inhibition was 13.2%. The same measure for `Cc1cc(C(=O)Nc2sc3c(c2C#N)CCC3)no1`: 23.7% (active); for `CC(C)(C)NS(=O)(=O)c1ccc(CCC(=O)NCc2ccc3c(c2)OCO3)cc1`: 18.7%. For the compound `O=C(CNC(=O)c1ccccc1Br)N/N=C/c1ccccc1O`, the inhibition was -1.99%.

In the case of `COc1ccccc1NC(=O)C(C)NS(=O)(=O)c1ccc(Cl)cc1` (stereo not drawn), the inhibition was 0.77%. The same measure for `COC(=O)C(=C/C(C)=C/c1cccs1)C(=O)OC`: 13.8%; for `CCn1c2ccccc2c2nnc(SCC(=O)Nc3cc(C)on3)nc21`: 1.82%; for `COc1ccc(CCNC(=O)[C@@H](NC(N)=O)C(C)C)cc1`: 1.11%.

As for `CC(NC(=O)c1cc(-c2ccc3c(c2)OCO3)nc2ccccc12)C(C)(C)C` (stereo not drawn), the inhibition was 3.57%. As for `CC(C)(C)NC(=O)Cn1c(SCC(N)=O)nc2ccccc21`, the figure is 2.96%; as for `CCN(CC)S(=O)(=O)c1ccc(-c2nnc(SC)o2)cc1`, -2.39%; as for `CC1=CC(c2ccccc2)n2nc(NS(=O)(=O)c3ccc(C)cc3)nc2N1` (stereo not drawn), 9.04%. The same measure for `Cc1cccc2cc(COC(=O)C(C)(C)C)c(=O)[nH]c12`: 4.55%; for `O=C(Nc1ccccc1)Oc1ccccc1N1CCOCC1`: 2.65%.

Regarding `O=C(N/N=C/c1ccc(-c2cccc([N+](=O)[O-])c2)o1)c1ccccc1O`, the inhibition was -18.1%.

With `Cc1cccc2cc(COC(=O)c3cccc([N+](=O)[O-])c3)c(=O)[nH]c12`, the inhibition was 3.82%. The same measure for `O=C(CCC(=O)N(CC(=O)NC1CCCC1)Cc1ccc2c(c1)OCO2)Nc1ccccn1`: 26.2% (active).
